Experimental data published in PubChem BioAssay (Tox21).
The source made the active and inactive calls. Unless noted, calls come from the whole dose curve; as a rule, active = well fitted curve in the direction sought with a large enough effect in the repeat runs; inconclusive = weak or mixed curves; inactive = no such curve, though single readings can be large; an effect the other way counts as inactive or inconclusive.

Key:
[1] = qHTS assay to identify small molecule antagonists of the glucocorticoid receptor (GR) signaling pathway - cell viability counter screen (AID 720693); note: nearly all actives have a fitted effect of over 55% in size; note: potency is the fitted concentration of half-maximal effect
[2] = qHTS assay for identifying genotoxic compounds that show differential cytotoxicity against isogenic chicken DT40 cell lines with known DNA damage response pathways - wild type cell line (AID 743012); note: nearly all actives have a fitted effect of over 60% in size; note: potency is the fitted concentration of half-maximal effect
Summary of the method: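 Wild type DT40, 300 cells/well, ~0.5 h settle at 37 C/5% CO2; compounds in DMSO added by pintool; 40 h at 37 C/5% CO2; CellTiter-Glo, 30 min RT; luminescence.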

[3] = qHTS assay for identifying genotoxic compounds that show differential cytotoxicity against isogenic chicken DT40 cell lines with known DNA damage response pathways - Rev3 mutant cell line (AID 743014); note: nearly all actives have a fitted effect of over 55% in size; note: potency is the fitted concentration of half-maximal effect
[4] = qHTS assay for identifying genotoxic compounds that show differential cytotoxicity against isogenic chicken DT40 cell lines with known DNA damage response pathways - Rad54/Ku70 mutant cell line (AID 743015); note: nearly all actives have a fitted effect of over 60% in size; note: potency is the fitted concentration of half-maximal effect
[5] = qHTS assay to identify small molecule antagonists of the androgen receptor (AR) signaling pathway - cell viability counter screen (AID 743033; note: nearly all actives have a fitted effect of over 45% in size; note: potency is the fitted concentration of half-maximal effect)
[6] = qHTS assay to identify small molecule antagonists of the thyroid receptor (TR) signaling pathway (AID 743065); note: nearly all actives have a fitted effect of over 55% in size; note: potency is the fitted concentration of half-maximal effect
Summary of the method: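 Antagonism measured as loss of luciferase signal in GH3 cells stably carrying a TRE-luciferase reporter, co-treated with compound and T3 (1 nM final) for 23.5 h at 37 C. Viability was read in the same well by CellTiter-Fluor.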

[7] = tested on: thyroid hormone receptor (rat, GH3 cells); assay: qHTS assay to identify small molecule agonists of the thyroid receptor (TR) signaling pathway (AID 743066; calls by dose curve)
[8] = qHTS assay to identify small molecule antagonists of the estrogen receptor alpha (ER-alpha) signaling pathway - cell viability counter screen (AID 743074; calls by dose curve;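 note: HEK293 cells carrying ER-alpha-UAS-bla reporter stimulated with 17beta-estradiol; nearly all actives have a fitted effect of over 45% in size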; note: potency is the fitted concentration of half-maximal effect)
[9] = qHTS assay to identify small molecule antagonists of the estrogen receptor alpha (ER-alpha) signaling pathway using the BG1 cell line - cell viability counter screen (AID 743081);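 note: compound given together with 17beta-estradiol as the ER stimulus; nearly all actives have a fitted effect of over 45% in size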; note: potency is the fitted concentration of half-maximal effect
Aromatase (Homo sapiens) = Aromatase (Homo sapiens) (UniProt P11511); assay: qHTS assay to identify aromatase inhibitors (AID 743083); note: nearly all actives have a fitted effect of over 55% in size; note: potency is the fitted concentration of half-maximal effect
[10] = qHTS assay to identify small molecule antagonists of the thyroid receptor (TR) signaling pathway - cell viability counter screen (AID 743064); note: nearly all actives have a fitted effect of over 50% in size; note: potency is the fitted concentration of half-maximal effect
Summary of the method: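 Counter screen for cytotoxicity: compound plus T3 (1 nM final) on GH3.TRE-Luc cells, 23.5 h at 37 °C, then fluorescence viability readout with CellTiter-Fluor.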

[11] = qHTS assay to identify small molecule antagonists of the androgen receptor (AR) signaling pathway using the MDA cell line - cell viability counter screen (AID 743041; note: nearly all actives have a fitted effect of over 45% in size; note: potency is the fitted concentration of half-maximal effect)
Summary of the method: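 Cells were plated at 3,000 per well and left 5 h. Compounds in DMSO were then pinned in, followed by R1881. After 16 h at 37C, CellTiter-Fluor fluorescence gave viability.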

[12] = molecular target: Estrogen receptor (Homo sapiens) (UniProt P03372); assay: qHTS assay to identify small molecule antagonists of the estrogen receptor alpha (ER-alpha) signaling pathway (AID 743069; active = well fitted curve in the direction sought with a large enough effect in the signal ratio in the repeat runs, not every such curve was filed as active; inconclusive = weak or mixed curves, or effect the other way; inactive = no such curve, though single readings can be large or run the other way; the % refers to the signal ratio; note: potency is the fitted concentration of half-maximal effect)
Summary of the method: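 ER-alpha-UAS-bla GripTite HEK293 line; 2% charcoal-stripped FBS overnight; plated, 4 hr 37C/5% CO2; cpd in DMSO + 17beta-estradiol, 18 hr 37C; LiveBLAzer B/G FRET substrate 2 hr RT; fluorescence intensity.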

[13] = molecular target: Estrogen receptor (Homo sapiens) (UniProt P03372); assay: qHTS assay to identify small molecule agonists of the estrogen receptor alpha (ER-alpha) signaling pathway (AID 743075; calls by dose curve;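 note: HEK293 GripTite cells with ER-alpha and UAS-driven beta-lactamase reporter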; note: potency is the fitted concentration of half-maximal effect); conditions: HEK293 ER-alpha-UAS-bla, beta-lactamase FRET ratio, 18 h; activation: at 70.1 µM (top of the series)
[14] = molecular target: Estrogen receptor (Homo sapiens) (UniProt P03372); assay: qHTS assay to identify small molecule agonists of the estrogen receptor alpha (ER-alpha) signaling pathway using the BG1 cell line (AID 743079); conditions: BG1Luc4E2 cells, ERE-luciferase agonist, 22 h; for activation: at 70.3 µM (top of the series); note: potency is the fitted concentration of half-maximal effect; for all read-outs here: nearly all actives have a fitted effect of over 20% in size
[15] = qHTS assay to identify small molecule antagonists of the estrogen receptor alpha (ER-alpha) signaling pathway using the BG1 cell line (AID 743080; calls by dose curve;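 note: BG1 cells stimulated with 17beta-estradiol alongside compound; nearly all actives have a fitted effect of over 25% in size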; note: potency is the fitted concentration of half-maximal effect)
Summary of the method: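 After 5 days in phenol-red-free 10% charcoal-stripped FBS medium, BG1-Luc-4E2 cells were seeded, left 24 h at 37 C, co-treated with compounds and 17beta-estradiol for 21.5 h, then assayed for viability and luciferase.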

[16] = molecular target: Androgen receptor (Homo sapiens) (UniProt P10275); assay: qHTS assay to identify small molecule antagonists of the androgen receptor (AR) signaling pathway (AID 743035; active = well fitted inhibition curve with a large enough effect in the signal ratio in the repeat runs, not every such curve was filed as active; inconclusive = weak or mixed curves, or effect the other way; inactive = no such curve, though single readings can be large or run the other way; the % refers to the signal ratio; note: potency is the fitted concentration of half-maximal effect)
Summary of the method: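 Fluorescence from a beta-lactamase FRET substrate (LiveBLAzer B/G, 2 h, room temperature) measured inhibition of R1881-stimulated signaling in GeneBLAzer AR-UAS-bla HEK293 cells exposed to compound for 16 h at 37C.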

[17] = molecular target: Androgen receptor (Homo sapiens) (UniProt P10275); assay: qHTS assay to identify small molecule agonists of the androgen receptor (AR) signaling pathway (AID 743036; active = well fitted activation curve with a large enough effect in the signal ratio in the repeat runs, with a control signal flat, not every such curve was filed as active; inconclusive = weak or mixed curves, or effect the other way; inactive = no such curve, though single readings can be large or run the other way; the % refers to the signal ratio)
Summary of the method: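 In this Tox21 qHTS, 2,000 HEK293 AR-bla cells per well were incubated with compounds for 16 h at 37C and 5% CO2. Fluorescence intensity was recorded 2 h after adding LiveBLAzer B/G FRET substrate at room temperature.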

[18] = molecular target: Androgen receptor (Homo sapiens) (UniProt P10275); assay: qHTS assay to identify small molecule agonists of the androgen receptor (AR) signaling pathway using the MDA cell line (AID 743040; note: nearly all actives have a fitted effect of over 20% in size)
Summary of the method: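 Cells plated, 5 h at 37C/0% CO2; compound or DMSO pinned; 16 h at 37C; ONE-Glo added; luminescence measured after 30 min at room temperature. Reporter line: MDA-kb2 with MMTV-luciferase responsive to AR and GR.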

[19] = molecular target: Androgen receptor (Homo sapiens) (UniProt P10275); assay: qHTS assay to identify small molecule antagonists of the androgen receptor (AR) signaling pathway using the MDA cell line (AID 743042; note: nearly all actives have a fitted effect of over 55% in size)
Summary of the method: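 Antagonist mode: compounds plus R1881 agonist added to MDA-kb2 AR-luc cells, incubated 16 h at 37C. Luciferase reporter luminescence quantified, with multiplexed CellTiter-Fluor readout for cell viability.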
% is set by controls: 0 for no effect and ±100 for the full control effect.

Chain of Estrogen receptor (Homo sapiens) (P03372 whole entry, looked up): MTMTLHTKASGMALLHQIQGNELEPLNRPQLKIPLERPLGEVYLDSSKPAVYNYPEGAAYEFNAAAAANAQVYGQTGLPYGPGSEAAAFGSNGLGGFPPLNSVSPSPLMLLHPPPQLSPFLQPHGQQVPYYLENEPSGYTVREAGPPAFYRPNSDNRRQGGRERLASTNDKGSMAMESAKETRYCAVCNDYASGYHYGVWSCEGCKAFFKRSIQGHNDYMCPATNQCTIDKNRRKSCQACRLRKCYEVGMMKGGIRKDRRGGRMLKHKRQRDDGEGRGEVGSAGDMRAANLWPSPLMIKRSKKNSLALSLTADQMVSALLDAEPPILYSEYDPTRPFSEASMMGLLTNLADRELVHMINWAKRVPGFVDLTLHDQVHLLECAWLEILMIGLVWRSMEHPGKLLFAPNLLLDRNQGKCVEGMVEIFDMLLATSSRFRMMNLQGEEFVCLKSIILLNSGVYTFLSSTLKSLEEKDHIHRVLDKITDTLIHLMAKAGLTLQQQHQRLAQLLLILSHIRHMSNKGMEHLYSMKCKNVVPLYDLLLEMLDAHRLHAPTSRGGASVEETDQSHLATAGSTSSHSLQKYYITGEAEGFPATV
Chain of Aromatase (Homo sapiens) (P11511 whole entry, looked up): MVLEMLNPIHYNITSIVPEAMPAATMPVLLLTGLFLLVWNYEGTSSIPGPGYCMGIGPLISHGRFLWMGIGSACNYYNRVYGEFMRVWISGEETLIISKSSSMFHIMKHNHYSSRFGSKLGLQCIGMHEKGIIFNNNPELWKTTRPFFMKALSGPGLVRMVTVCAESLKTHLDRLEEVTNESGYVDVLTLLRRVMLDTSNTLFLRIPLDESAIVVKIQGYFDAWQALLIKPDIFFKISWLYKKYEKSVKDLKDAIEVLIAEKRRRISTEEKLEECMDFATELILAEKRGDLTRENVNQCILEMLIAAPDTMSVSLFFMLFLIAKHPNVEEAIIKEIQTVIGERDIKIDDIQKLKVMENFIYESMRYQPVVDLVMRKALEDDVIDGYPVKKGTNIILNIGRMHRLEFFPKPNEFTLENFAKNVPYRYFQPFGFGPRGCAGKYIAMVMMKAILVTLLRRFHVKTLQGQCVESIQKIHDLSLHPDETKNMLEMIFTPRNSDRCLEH
Chain of Androgen receptor (Homo sapiens) (P10275 whole entry, looked up): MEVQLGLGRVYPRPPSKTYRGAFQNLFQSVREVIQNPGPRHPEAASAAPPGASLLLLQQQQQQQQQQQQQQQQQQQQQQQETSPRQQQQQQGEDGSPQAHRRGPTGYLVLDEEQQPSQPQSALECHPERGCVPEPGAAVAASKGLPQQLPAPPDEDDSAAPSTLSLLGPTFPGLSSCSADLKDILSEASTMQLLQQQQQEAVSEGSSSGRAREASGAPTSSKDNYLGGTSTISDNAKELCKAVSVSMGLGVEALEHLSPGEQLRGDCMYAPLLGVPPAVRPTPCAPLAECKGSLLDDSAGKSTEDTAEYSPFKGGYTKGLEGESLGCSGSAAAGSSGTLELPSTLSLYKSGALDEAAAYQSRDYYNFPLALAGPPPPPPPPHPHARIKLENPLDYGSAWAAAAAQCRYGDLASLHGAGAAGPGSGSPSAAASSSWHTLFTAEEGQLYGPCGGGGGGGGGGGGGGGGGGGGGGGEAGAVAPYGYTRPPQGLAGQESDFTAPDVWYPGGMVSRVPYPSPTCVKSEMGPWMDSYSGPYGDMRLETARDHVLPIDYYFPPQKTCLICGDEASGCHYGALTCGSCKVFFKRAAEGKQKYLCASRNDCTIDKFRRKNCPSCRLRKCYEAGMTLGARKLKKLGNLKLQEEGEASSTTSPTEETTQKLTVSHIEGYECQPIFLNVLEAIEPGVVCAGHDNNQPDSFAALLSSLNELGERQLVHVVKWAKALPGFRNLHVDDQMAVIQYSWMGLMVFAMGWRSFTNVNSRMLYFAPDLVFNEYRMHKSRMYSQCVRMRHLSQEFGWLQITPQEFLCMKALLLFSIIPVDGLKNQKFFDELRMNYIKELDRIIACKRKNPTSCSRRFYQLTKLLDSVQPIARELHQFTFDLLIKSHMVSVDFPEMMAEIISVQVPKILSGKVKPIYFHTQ

Cc1cc(N)c(S(=O)(=O)O)cc1Cl
inactive: Potency [1] | Potency [2] | Potency [3] | Potency [4] | Potency [5] | Potency [6] | Potency [7] | Potency [8] | Potency [9] | Potency (Aromatase (Homo sapiens))

CC1=C(/C=C/C(C)=C/C=C/C(C)=C/C=O)C(C)(C)CCC1
active: Potency [1] 24.4 µM | Potency [2] 13.6 µM | Potency [3] 9.63 µM | Potency [4] 12.1 µM | Potency [5] 21.8 µM | Potency [10] 7.65 µM | Potency [6] 8.58 µM | Potency [8] 54.6 µM | Potency [9] 60.8 µM | Potency (Aromatase (Homo sapiens)) 15.3 µM
inactive: Potency [7]

O=[N+]([O-])c1cc(Cl)c(Cl)c(Cl)c1Cl
inactive: Potency [1] | Potency [2] | Potency [3] | Potency [4] | Potency [5] | Potency [11] | Potency [7] | Potency [8] | Potency [9]
active: Potency [6] 60.9 µM

CCc1cc(SCc2sc(-c3ccc(C(F)(F)F)cc3)nc2CN2CCN(c3ccc(OC)cc3)CC2)ccc1OCC(=O)O
inactive: Potency [9]
active: Potency [1] 49 µM | Potency [2] 43.3 µM | Potency [3] 61.1 µM | Potency [4] 30.6 µM | Potency [5] 5.49 µM | Potency [10] 24.3 µM | Potency [6] 12.2 µM | Potency (Aromatase (Homo sapiens)) 54.5 µM

NC(=O)CC[C@@H]1NC(=O)[C@H](Cc2ccccc2)NC(=O)[C@H](Cc2ccc(O)cc2)NC(=O)CCSSC[C@@H](C(=O)N2CCC[C@H]2C(=O)N[C@@H](CCCN=C(N)N)C(=O)NCC(N)=O)NC(=O)[C@H](CC(N)=O)NC1=O
inactive: Potency [1] | Potency [2] | Potency [3] | Potency [4] | Potency [5] | Potency [8] | Potency [9] | Potency (Aromatase (Homo sapiens))

O=[N+]([O-])c1ccccc1Nc1ccccc1
inactive: Potency [1] | Potency [2] | Potency [3] | Potency [4] | Potency [5] | Potency [10] | Potency [6] | Potency [7] | Potency [12] | Potency [8] | Potency [13] | activation [14] 4.1% | Potency [15] | Potency [9]

Cc1cc2c(cc1C(F)(F)F)N(C(=O)Nc1ccc(Oc3cccnc3C)nc1)CC2
inactive: Potency [1] | Potency [5] | Potency [10] | Potency [7] | Potency [12] | Potency [8] | Potency [13] | Potency [9]
active: Potency [2] 1.24 µM | Potency [3] 0.781 µM | Potency [4] 22 µM | Potency [6] 22 µM

CC(C)(C)C(=O)OCOC(=O)C1N2C(=O)CC2S(=O)(=O)C1(C)C (configuration not stated)
active: Potency [16] 6.74 µM | Potency [12] 3.38 µM [inconclusive]
inactive: Potency [1] | Potency [2] | Potency [3] | Potency [4] | Potency [17] | Potency [18] | Potency [11] | Potency [19] | Potency [10] | Potency [6] | Potency [7] | Potency [8] | Potency [13] | activation [14] -1.04% | Potency [15] | Potency [9] | Potency (Aromatase (Homo sapiens))

O=C(Nc1cccc(Cl)c1)OCC#CCCl
active: Potency [1] 54.9 µM | Potency [2] 24.3 µM | Potency [3] 21.7 µM | Potency [4] 13.7 µM | Potency [5] 49 µM | Potency [10] 24.3 µM | Potency [6] 17.2 µM | Potency (Aromatase (Homo sapiens)) 21.7 µM
inactive: Potency [13]

CCOC(=O)/C=C(C)/C=C/C=C(C)/C=C/c1c(C)cc(OC)c(C)c1C
inactive: Potency [1] | Potency [5] | Potency [11] | Potency [13] | Potency [9] | Potency (Aromatase (Homo sapiens))
active: Potency [2] 9.44 µM | Potency [3] 2.37 µM | Potency [4] 6.68 µM | Potency [15] 4.22 µM

Cc1cc(C2CCCCC2)n(O)c(=O)c1
active: Potency [2] 1.43 µM | Potency [3] 1.14 µM | Potency [4] 2.54 µM | Potency [10] 2.54 µM | Potency [6] 2.27 µM | Potency [12] 2.88 µM [inhibitor] | Potency [15] 9.02 µM
inactive: Potency [1] | Potency [5] | Potency [11] | Potency [13] | Potency [9]

CS(=O)(=O)CCNCc1ccc(-c2ccc3ncnc(Nc4ccc(OCc5cccc(F)c5)c(Cl)c4)c3c2)o1
inactive: Potency [1] | Potency [2] | Potency [3] | Potency [4] | Potency [16] | Potency [18] | Potency [11] | Potency [19] | Potency [10] | Potency [6] | Potency [7] | Potency [12] | Potency [13] | Potency [15] | Potency [9] | Potency (Aromatase (Homo sapiens))

CCCCCCCCCCCCc1ccc(O)cc1
active: Potency [1] 21.9 µM | Potency [2] 10.9 µM | Potency [3] 7.7 µM | Potency [4] 12.2 µM | Potency [5] 34.7 µM | Potency [11] 54.5 µM | Potency [10] 13.7 µM | Potency [6] 13.7 µM | Potency [8] 49 µM | Potency [13] 3.09 µM [inconclusive] | Potency [14] 0.969 µM | Potency (Aromatase (Homo sapiens)) 48.6 µM
